Most compounds without a hit are left out; they make up all but 0.48% or so of the library.
Rango complex inh = prevents formation of the Rango-importin beta complex | Q14974 | Rango CFP/YFP FRET sensor + importin beta, 45 min | Potency, µM (top dose mostly 92.2 µM), for inactives: at the top dose inhibition of complex formation | actives 0.031% (n = 340,000) | AID 540263; calls by dose curve;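 also: 0% = DMSO wells and 100% = buffer wells lacking importin beta; nearly all actives have a fitted effect of over 15% in size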
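FRET biosensor Rango (snurportin 1 IBB between N-terminal EYFP and C-terminal Cerulean), 50 nM in PBS/1 mM DTT/0.02% Tween-20/0.1% BSA, preincubated 5 min RT with compound; 0.125 microM importin beta added, 45 min RT, CFP/YFP FRET ratio read.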
EPAC1 antagonist = antagonists of human EPAC1. actives 0.14% (n = 360,000). Potency, µM (titrated, usually from 115 µM), without a hit: top-dose activity change, negative = inhibition, usual class: inhibitors. O95398. EPAC1 GEF assay, Rap1b-BODIPY-GDP exchange fluorescence. AID 720709;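 also: plate controls were vehicle for no effect and positive control for full effect; nearly all actives have a fitted effect of over 50% in size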
Target sequence (O95398 whole entry, looked up): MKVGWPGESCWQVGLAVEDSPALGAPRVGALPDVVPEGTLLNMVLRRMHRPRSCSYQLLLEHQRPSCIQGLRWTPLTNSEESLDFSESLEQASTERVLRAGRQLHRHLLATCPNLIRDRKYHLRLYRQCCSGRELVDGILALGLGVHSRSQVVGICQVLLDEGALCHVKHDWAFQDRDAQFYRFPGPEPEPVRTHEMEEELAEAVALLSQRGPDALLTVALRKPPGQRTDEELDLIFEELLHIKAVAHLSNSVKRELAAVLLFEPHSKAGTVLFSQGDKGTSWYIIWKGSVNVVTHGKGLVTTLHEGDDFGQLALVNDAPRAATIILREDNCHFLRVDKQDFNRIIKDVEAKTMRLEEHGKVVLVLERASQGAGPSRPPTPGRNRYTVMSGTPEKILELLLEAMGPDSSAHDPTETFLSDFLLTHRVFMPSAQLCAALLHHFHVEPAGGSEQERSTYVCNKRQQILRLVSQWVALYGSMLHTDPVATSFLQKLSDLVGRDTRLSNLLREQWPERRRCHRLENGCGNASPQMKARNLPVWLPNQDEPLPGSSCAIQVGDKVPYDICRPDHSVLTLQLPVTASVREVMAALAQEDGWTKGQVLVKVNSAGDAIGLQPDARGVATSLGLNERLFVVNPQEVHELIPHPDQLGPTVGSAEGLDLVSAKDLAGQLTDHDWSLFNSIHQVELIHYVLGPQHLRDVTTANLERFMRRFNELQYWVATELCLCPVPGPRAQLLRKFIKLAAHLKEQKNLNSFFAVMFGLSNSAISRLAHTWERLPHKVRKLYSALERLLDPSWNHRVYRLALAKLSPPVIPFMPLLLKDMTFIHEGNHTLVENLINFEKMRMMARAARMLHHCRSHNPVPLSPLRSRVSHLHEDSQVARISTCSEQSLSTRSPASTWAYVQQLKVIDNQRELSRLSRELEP
EPAC2 antagonist = EPAC2 (human) antagonism | Q8WZA2 | EPAC2 GEF exchange of Rap1B-BODIPY-GDP, fluorescence | Potency, µM (top dose mostly 114 µM), without a hit: at the top dose activity, negative = inhibition, actives largely listed as inhibitors | actives 0.18% (n = 360,000) | AID 720708; also: % is scaled to controls: 0 for no effect and ±100 for the full control effect; nearly all actives have a fitted effect of over 45% in size
EPAC1 ag = EPAC1 (human) agonism; actives 0.073% (n = 360,000); AID 720707; EPAC1 agonist qHTS, biochemical assay; response scale: 100% = response to 6.5 mM cAMP; Potency, µM (titrated, usually from 154 µM), without a hit: at the top dose activation, usual class: activators; O95398; also: nearly all actives have a fitted effect of over 60% in size
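Fluorescent GDP-exchange assay: 100 nM EPAC1 with 250 nM Rap1B preloaded with BODIPY-GDP and 50 uM GDP; compounds tested as concentration series, 5 min at room temperature, then read every 5 min for 30 min (ex 480/em 540 nm); normalized to 6.5 mM cAMP.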
EPAC2 agonist = activates human EPAC2 exchange factor. actives 0.079% (n = 360,000). EPAC2 activation, biochemical qHTS; response scale: 100% = 6.5 mM cAMP response. Potency, µM (highest dose often 154 µM), inactives show at the highest dose activation, actives largely listed as activators. AID 720711. Q8WZA2; also: nearly all actives have a fitted effect of over 50% in size
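Compounds were added across a concentration range to EPAC2 (100 nM), RAP1B-BODIPY-GDP (250 nM) and GDP (50 uM). After 5 min at room temperature, fluorescence was recorded at 5-min intervals for 30 min.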
Rango dissoc inh = inhibitors of RanGTP-induced Rango-importin beta complex dissociation; O95149+P62826; Biochemical FRET Rango-importin beta, RanGTP-induced dissociation; Potency, µM (doses to about 46.1 µM), for inactives: at the highest dose activity change, negative = inhibition; actives 0.071% (n = 340,000); AID 540253; calls by dose curve; also: % of control where 0% means no effect; nearly all actives have a fitted effect of over 45% in size
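FRET read at 45 min, room temperature: inhibitors block the CFP/YFP signal rise when RanGTP (0.6 uM Ran, 2 mM GTP, 0.2 uM RCC1) frees Rango (0.1 uM) from importin beta (0.25 uM). Pre-read after 5 min compound exposure flags interference.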
Active calls of the source: *; ? = inconclusive; / = no result given; [ ] = dose if it differs, or a comment. Unless noted, calls follow the shape of the dose curve; as a rule, active = well fitted curve in the direction sought with a large enough effect; inconclusive = small, poorly fitted or top-dose-only effect, or another doubt; inactive = no such curve, though single readings can be large; an effect the other way counts as inactive or inconclusive. Potency is read from the fitted curve at half-maximal effect.

SMILES	Rango complex inh	EPAC1 antagonist	EPAC2 antagonist	EPAC1 ag	EPAC2 agonist	Rango dissoc inh
CCc1noc(C)c1C(=O)Nc1nc2c(C)cc(C)cc2s1	2%	-25%	-14%	89µM*	24%	1%
CCNC(=O)C[C@@H]1C=C[C@@H](NS(=O)(=O)c2ccc(F)cc2)[C@@H](CO)O1	/	1%	4%	1%	3%	/
Cc1cccc(C)c1-n1cccc1/C=C1\SC(=S)N(c2cccc(C(=O)O)c2)C1=O	-7%	50µM*	?	1%	-4%	-8%
OC[C@@H]1[C@@H](c2ccc(F)cc2)C(c2ccccc2)=NN1c1ccccc1	?	-5%	?	-6%	18%	?
Oc1ccc(C2C=C(c3ccc(F)cc3)Nc3ncnn32)cc1 (stereo unspecified)	?	-8%	0%	15%	5%	?
c1ccc(C2=NN(c3ccccc3)CC2)cc1	?	-27%	-5%	-6%	1%	-30%
Cc1cc(/C=C2\SC(=S)NC2=O)cc(C)c1O	?	?	16µM*	7%	1%	?
CC(C)(C)N1C(=O)Cc2c1nc(N)c1c(N)nc(N3CCCCC3CO)c(C#N)c21 (stereo unspecified)	?	56µM*	-8%	-1%	4%	?
COC(=O)C[C@@H]1C=C[C@@H](NS(=O)(=O)c2ccc(OC)cc2)[C@@H](CO)O1	/	16%	-10%	-1%	4%	/
CCc1cc2c(-c3ccccc3)cc(=O)oc2cc1OC(=O)c1cccs1	?	-5%	8%	10%	4%	5.2µM*
COC(=O)CSc1nnc(CNS(=O)(=O)c2ccc(Cl)cc2)n1C	-1%	0%	-5%	1%	-1%	-1%
NC(N)=NS(=O)(=O)c1ccc(NC(=S)NC(=O)c2sc3ccccc3c2Cl)cc1	?	3%	0%	-12%	1%	21µM*
O=c1cc(-c2ccccc2Cl)oc2ccc([N+](=O)[O-])c(O)c12	-5%	7%	-13%	-6%	3%	-4%
COc1ccc(CN(C)C2CCN(C)CC2)cc1OC	2%	1%	1%	6%	1%	-14%
Cc1ccc(S(=O)(=O)/C(C#N)=C/c2c(N3CCC(C(N)=O)CC3)nc3c(C)cccn3c2=O)cc1	?	-11%	5%	4%	1%	?
CCCN(CC(=O)Nc1ccccc1C)C(=O)c1oc2ccc(OCC)cc2c1C	-1%	-16%	-3%	126µM*	-11%	-6%
COc1cc(/C=C2/NC(=O)NC2=O)cc(Br)c1OCc1ccc(C(=O)O)cc1	-6%	79µM*	11%	18%	-1%	6%
O=C(O)c1cccc2cccc(-c3c4ccc(=O)c(O)c-4oc4c(O)c(O)ccc34)c12	?	32µM*	-28%	12%	-4%	-27%
COCOCCn1cc(CN2CCS(=O)(=O)N(Cc3ccc(-c4ccc(C)cc4)cc3)C(CC(C)C)C2=O)nn1 (stereo unspecified)	/	-9%	?	-18%	10%	/
CCc1nc2ccc(C(=O)N3CCN(S(=O)(=O)CC)CC3)cn2c1N(CC)CCOC	/	9%	6%	-15%	-2%	/
Cc1cc(O)c(C(=O)/C=C/c2cccc([N+](=O)[O-])c2)c(=O)o1	5%	56µM*	-4%	-6%	6%	4%
O=C(CCC1CCCC1)NNC(=O)c1cc2ccccc2cc1O	?	-13%	3%	3%	4%	18µM*
Cc1csc(=O)n1CC(=O)OCC(=O)Nc1cc([N+](=O)[O-])ccc1Cl	-4%	11%	-5%	3%	11%	5%
Cc1cccc2cc(C#N)c(N3CCOCC3)nc12	?	-5%	0%	-5%	0%	18µM*
COCOCCn1cc(CN2CCS(=O)(=O)N(Cc3ccc(-c4ccc(F)cc4)cc3)C(CC(C)C)C2=O)nn1 (stereo unspecified)	/	-17%	13µM*	-19%	1%	/
SMILES	Rango complex inh	EPAC1 antagonist	EPAC2 antagonist	EPAC1 ag	EPAC2 agonist	Rango dissoc inh
Nc1nc(=O)n(C2CCC(CO)O2)cc1F (stereo unspecified)	/	-12%[57.5 µM]	11%[57.1 µM]	2%[76.9 µM]	7%	/
O=C(Oc1ccc2c(-c3ccccc3)cc(=O)oc2c1)c1cccs1	?	-1%	-7%	16%	13%	?
CCCCNC(=O)c1c(N)[nH]c(C(=O)c2ccccc2)c1-c1ccccn1	/	7%	5%	2%	8%	/
Fc1ccc(C2=CC(c3ccc(Br)o3)n3ncnc3N2)cc1 (stereo unspecified)	?	94%	52%	100µM*	12%	?
COc1cccc2c(=O)c(C/C=C(/C)Cl)c(C)[nH]c12	8%	-11%	-2%	18%	2%	18%
Cc1ccc(S(=O)(=O)/C(C#N)=C/c2c(N3CCC(C(N)=O)CC3)nc3ccccn3c2=O)cc1	?	-4%	-2%	6%	7%	13µM*
C=CCn1cc(/C=C2\SC(N3CCOCC3)=NC2=O)c2ccccc21	?	-25%	-4%	3%	8%	16µM*
NNc1nc(C(F)(F)F)nc2ccccc12	-2%	2%	5%	4%	1%	-6%
Nc1nc(NC(=O)CCC(=O)O)nn1-c1ccccc1	1%	-12%	20%	-5%	14%	10%
COc1cc(C)nc(N2CCCC(C(=O)Nc3cc(Cl)ccc3OC)C2)n1 (stereo unspecified)	0%	2%	25µM*	12%	-20%	-2%
Cc1cc(C)c2nc(N3CCOCC3)c(C#N)cc2c1	?	9%	-13%	1%	0%	?
COCCCNC(=O)/C(C#N)=C/c1c(N2CCN(C)CC2)nc2c(C)cccn2c1=O	?	-3%	-5%	6%	0%	?
C=CCOc1ccc(/C=C(\C#N)C(=O)Nc2ccccn2)cc1	?	-29%	3%	10%	2%	26µM*
COC(=O)c1cc(S(=O)(=O)N2CCOCC2)c(Cl)cc1N1CCOCC1	-5%	8%	9%	6%	2%	5%
Cc1ccc(S(=O)(=O)N2C(c3ccccc3)CC(=O)C3CN(S(=O)(=O)c4ccc(Cl)cc4)C(c4ccccc4)CC32)cc1 (stereo unspecified)	/	2%	13%	9%	8%	/
COc1cc(/C=N/NC(=O)c2cccc(S(=O)(=O)N3CCCCC3)c2)cc(Br)c1O	5%	-3%	6%	4%	9%	1%
CC(C)CC(C)c1cc(N)nc2nc3ccccc3n12 (stereo unspecified)	?	-23%	-21%	2%	-1%	-22%
Oc1ccccc1-c1nc(NCc2ccccc2)c2ccccc2n1	?	?	89µM*	-30%	0%	-6%
O=C1NC(=S)S/C1=C\c1cccc([N+](=O)[O-])c1	3%	?	50µM*	-5%	3%	-10%
